Measured values from PubChem BioAssay (Tox21).
Inconclusive results are not listed. Entries that show only a call come without a potency. The source made the active and inactive calls. Calls come from the whole dose curve; as a rule, active = well fitted cell-killing curve with a large enough effect in the repeat runs; inconclusive = weak or mixed curves, or effect the other way; inactive = no such curve, though single readings can be large or run the other way.

Assay: Caspase-3/7 induction in CHO-K1 cells by small molecules, qHTS cell viability counter screen (AID 1346979); note: nearly all actives have a fitted effect of over 35% in size
Conditions: CellTiter-Fluor fluorescence, 17 h; series mostly up to 92.4 µM
How it was run: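 Viability readout by fluorescence (CellTiter-Fluor) on wild-type CHO-K1 cells exposed for 16hr at 37C and 5% CO2 to compounds delivered in DMSO; reagent incubated 1hr before reading.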
Potency is the fitted concentration of half-maximal effect.

| Structure (SMILES) | Potency |
| --- | --- |
| CCCCCCCCOC(=O)c1ccc(C(=O)OCCCCCCCC)c(C(=O)OCCCCCCCC)c1 | inactive |
| CC(C)O.CC(C)O.OCCN(CCO)CCO.OCCN(CCO)CCO.[Ti] | inactive |
| C[N+](C)(C)CCCl | inactive |
| C=CCN1CC[C@]23c4c5ccc(O)c4O[C@H]2C(=O)CC[C@@]3(O)[C@H]1C5 | inactive |
| COC(=O)c1cncn1C(C)c1ccccc1 (configuration not stated) | inactive |
| Clc1cc(Cl)c(Cl)c(Cl)c1 | inactive |
| C[C@@H]1CC[C@H]2[C@@H](C)C(=O)O[C@@H]3O[C@@]4(C)CC[C@@H]1[C@]32OO4 | 4.22 µM (active) |
| CCBr | inactive |
| CC(C)(OO)c1ccccc1 | inactive |
| CC/C(=N\OC/C=C/Cl)C1=C(O)CC(C2CCOCC2)CC1=O (configuration not stated) | inactive |
| CC(C)(CCl)C(=O)Cl | inactive |
| CCOS(C)(=O)=O | inactive |
| C[C@H]1CNCCc2ccc(Cl)cc21 | inactive |
| COC(C)(C)CCC[C@H](C)C/C=C/C(C)=C/C(=O)OC(C)C | inactive |
| Clc1cc(C(Cl)(Cl)Cl)cnc1Cl | 61.1 µM (active) |
| CC(=O)[C@H]1CC[C@H]2[C@@H]3CC[C@H]4C[C@](C)(O)CC[C@]4(C)[C@H]3CC[C@]12C | inactive |
| O=S(=O)(Cl)c1ccccc1 | inactive |
| Cc1cc(=O)[nH]o1 | inactive |
| CNC(C)Cc1ccccc1OC (configuration not stated) | inactive |
| c1ccc(CN2CCNCC2)cc1 | inactive |
| ClCc1ccccc1 | inactive |
| CCCCCC[N+](=O)[O-] | inactive |
